The values that follow come from PubChem BioAssay (Tox21).

Records with an inconclusive call do not appear. Where a call stands in place of a potency, no number is given. Some compounds were tested as several samples or in several runs, with calls that do not always agree. Activity calls are given as the source filed them. The call rests on the fitted dose curve.
Potency means the concentration at half of the fitted maximal effect.

Chain of Muscarinic acetylcholine receptor M1 (Homo sapiens) (P11229 whole entry, looked up): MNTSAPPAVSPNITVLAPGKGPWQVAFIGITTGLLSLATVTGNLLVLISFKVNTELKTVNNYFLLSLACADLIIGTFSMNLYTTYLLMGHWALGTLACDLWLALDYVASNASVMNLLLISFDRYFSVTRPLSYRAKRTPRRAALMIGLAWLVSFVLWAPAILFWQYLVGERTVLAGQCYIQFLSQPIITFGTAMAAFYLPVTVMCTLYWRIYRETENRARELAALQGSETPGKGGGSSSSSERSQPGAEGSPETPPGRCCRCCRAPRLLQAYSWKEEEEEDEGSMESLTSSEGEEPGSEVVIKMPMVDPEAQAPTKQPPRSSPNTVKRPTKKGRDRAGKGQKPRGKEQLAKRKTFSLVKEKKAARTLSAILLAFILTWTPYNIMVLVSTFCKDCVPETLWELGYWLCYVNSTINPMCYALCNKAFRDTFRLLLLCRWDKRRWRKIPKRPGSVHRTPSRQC

The target in the assay is Muscarinic acetylcholine receptor M1 (Homo sapiens) (UniProt P11229). In words: Cholinergic receptor muscarinic 1 (CHRM1) small molecule antagonists, cell-based qHTS assay (AID 1963588). Further: nearly all actives have a fitted effect of over 40% in size. The note with it: CHRM1-CHO antagonist mode, calcium flux fluorescence; series mostly up to 61.5 µM. The text has this:
National Center for Advancing Translational Sciences [NCATS]
Division of Preclinical Innovation [DPI]
U.S. Environmental Protection Agency [EPA]
National Institutes of Environmental Health Sciences [NIEHS]
National Toxicology Program [NTP]
U.S. Food and Drug Administration [FDA]
The CHRM1 is a muscarinic receptor. This receptor plays a crucial role in learning and memory processes and has long been identified as a promising therapeutic target for the improvement of cognitive decline in Alzheimer's disease (AD). The CHRM1-CHO cell line stably expressing human muscarinic acetylcholine receptor M1 (CHRM1) can be used for screening agonists and antagonists of interactions between CHRM1 and its ligands. The CHRM1-CHO Calcium Flux Assay is a homogeneous fluorescence-based assay for detecting the intracellular calcium level using FDSS kinetic plate reader system.
Tox21 Assay Protocol Summary:
CHRM1-CHO cells were dispensed at 1000 cells/3uL/well in 1536-well black-clear bottom plates using a Multidrop Dispenser. After the assay plates were incubated at a 37 C/5% CO2 incubator for 18 h, 3 uL of Dye Loading Buffer was transferred to the assay plate by a Flying Reagent Dispenser. The assay plates were incubated at 37 C for 1h. For antagonist mode, 23 nL of compounds dissolved in DMSO, positive controls or DMSO only was transferred to the assay plate by a pin tool. After 5 min incubation at room temperature, 1.5 uL of acetylcholine at 50nM was added to each well. The fluorescence intensity in the plates was measured using FDSS 7000EX kinetic plate reader for 3 min at 1 sec intervals. Each test compound was measured at 15 concentrations in three independent runs.
In general terms: Quantitative high-throughput screening tests each substance at several concentrations.
As for `[Cd+2].[Cl-].[Cl-]`, the Potency entry was “inactive”.

In the case of `c1ccc(CN2CCNCC2)cc1`, the Potency result was “inactive”.

Take `O=S(=O)(O)C(F)(F)C(F)(F)C(F)(F)C(F)(F)C(F)(F)C(F)(F)F`: the Potency result was “inactive”.

`N#CCNCC#N`: the Potency entry was “inactive”.

`C=CCN1CC[C@]23CCCC[C@H]2[C@H]1Cc1ccc(O)cc13`: the Potency result was “inactive”.

As for `C=CCCl`, the Potency result is “inactive”.

With `O=C(CBr)c1ccc(O)cc1`, the Potency result is “inactive”.

For `COP(=O)(OC)OC`, the Potency result is “inactive”.

As to `O=C1CCCO1`, the Potency is 14.6 µM (active) and inactive.

Consider `O=[N+]([O-])O[C@H]1CO[C@H]2[C@@H]1OC[C@H]2O[N+](=O)[O-]`, for which the Potency entry was “inactive”.

`CCC(C)Cl` (stereo not given): the Potency result was “inactive”.

With `O=P(O)(O)CN(CP(=O)(O)O)CP(=O)(O)O`, the Potency result was “inactive”.

Consider `O=S(=O)(O)C(F)(F)C(F)(F)C(F)(F)C(F)(F)C(F)(F)C(F)(F)C(F)(F)C(F)(F)F`, for which the Potency result was “inactive”.

As to `CCCCCON=O`, the Potency entry is “inactive”.

Consider `CCOP(=O)(OCC)OCC`, for which the Potency entry was “inactive”.

For `CCC[N+]1(C)CCCC1`, the Potency entry is “inactive”.

For the molecule `COP(=S)(OC)Oc1ccc(S(=O)(=O)N(C)C)cc1`, the Potency result is “inactive”.

Regarding `CCCCN(CCCCO)N=O`, the Potency entry was “inactive”.

Take `CC(C)N(C(=O)CCl)c1ccccc1`: the Potency result was “inactive”.

In the case of `Oc1ccc(Cl)cc1Cl`, the Potency entry was “inactive”.

Turning to `Nc1ccccc1`, the Potency result is “inactive”.

Turning to `O=C(O)C(F)(F)C(F)(F)C(F)(F)C(F)(F)C(F)(F)C(F)(F)C(F)(F)F`, the Potency entry was “inactive”.

As for `CCCC[n+]1cccc(C)c1`, the Potency result is “inactive”.

For the molecule `CCOS(C)(=O)=O`, the Potency entry was “inactive”.

For `COCCC#N`, the Potency entry is “inactive”.

Turning to `Cc1ccc(N)cc1C`, the Potency entry is “inactive”.

On to `O=C(O)COc1ccccc1`, for which the Potency entry was “inactive”.

With `NC(=O)CF`, the Potency result was “inactive”.

Consider `Nc1ccc(Cl)cc1`, for which the Potency result was “inactive”.

As to `Cc1ccc(N=C=O)cc1N=C=O`, the Potency result is “inactive”.

For the molecule `c1ccc2c(c1)oc1ccccc12`, the Potency result is “inactive”.

Turning to `COc1ccc(N)cc1N`, the Potency result was “inactive”.

Turning to `COc1ccc(C=O)cc1OC`, the Potency result was “inactive”.

Take `FC(F)(F)c1ccc(Cl)cc1`: the Potency result is “inactive”.

For the molecule `CC1OC(C)OC(C)O1` (stereo not given), the Potency result was “inactive”.

In the case of `O=[N+]([O-])c1ccccc1O`, the Potency entry was “inactive”.

`Nc1ccc(-c2ccc(N)c(N)c2)cc1N`: the Potency entry was “inactive”.

Consider `NC(=O)OCCCc1ccccc1`, for which the Potency entry is “inactive”.

Regarding `CC(O)CN1CCN(CC(=O)[O-])CCN(CC(=O)[O-])CCN(CC(=O)[O-])CC1.[Gd+3]` (stereo not given), the Potency result is “inactive”.

On to `Nc1ccc(-c2ccc(N)cc2)cc1`, for which the Potency result was “inactive”.
